# Results from PubChem BioAssay AID504706 (National Center for Advancing Translational Sciences (NCATS), 2011).
# Hit rate of the full screen: of about 320,000 compounds, about 200 (0.062%) were called active. Roughly 6% stayed inconclusive and do not appear here. Calls follow the shape of the dose curve; as a rule, active = well fitted activation curve with a large enough effect; inconclusive = small, poorly fitted or top-dose-only effect; inactive = no such curve, though single readings can be large or run the other way. For the sample, actives were picked, then their nearest neighbours and some compounds at random.
# Test: qHTS assay for re-activators of p53 using a Luc reporter; also: nearly all actives have a fitted effect of over 45% in size; as to activity change, positive = activation: % of control where 0% means no effect
# Details: H1299 p53-A138V BP100-luciferase reporter, luminescence, 24 h; series mostly up to 92.2 µM; activity change, positive = activation: at the top concentration
# Description: The p53 tumor suppressor plays a key role in suppression of tumorigenesis and in human carcinogenesis. It is frequently found inactivated in human cancers, mainly by point mutation. These point mutations are found in a wide variety of human cancers and a majority of them affect the DNA binding domain of the protein. The point mutations either alter native p53 conformation or abolish DNA contact. Additionally, cancer cells with p53 mutations are more resistant to chemo-radiation therapies. In order to find activators to reactivate this important protein, a cell-based screen for p53-dependent luciferase-reporter expression was developed. A p53-null H1299 lung cancer cell line was stably co-transfected with a temperature sensitive p53 mutant, p53-A138V, and a p53-responsive BP100-luciferase reporter. This cell model has previously been characterized in a gene chip profiling experiment for p53 activation. By lowering the culture temperature from 37 deg C (mutant p53 conformation) to 32 deg C (w.t. p53 conformation), a 30-60 fold increase in activation of luciferase activity is observed. At assay temperate, 37 deg C, basal reporter expression is very low and after the addition of detection reagent, a luminescent read-out is carried out. NIH Chemical Genomics Center [NCGC] NIH Molecular Libraries Probe Production Centers Network [MLPCN] MLPCN Grant: DA031088-01A1 Assay Provider (PI): Yi Sung, University of Michigan at Ann Arbor
# 5ul of 1000 cells per well are dispensed in all wells except column 4, into white solid-bottom TC-treated Kalypsys plates. The cells are kept in Opti-MEM and supplemented with 10% FBS and dispensed using a Multidrop (Thermo). Then using the Kalypsys pin-tool, 23nl of compounds are pinned. The compounds are starting concentration at 10mM, with 1:5 dilution, 4 points, and the control compound nocodazole is pinned in column 1 at 25mM, 1:3 dilution, in duplicate, 25mM nocodazole is pinned in column 2. Please note, all concentrations are working concentrations. 5ul of 1pM purified luciferase enzyme is dispensed using the Kalypsys dispenser in column 4. Plates are incubated for 24 hrs at 37 deg C, 5% CO2, and 95% humidity. Then 4ul of the detection reagent Amplite (ABD Bioquest) is added using the Kalypsys dispenser. Plates are incubated for 10 min at ambient room temperature and are then read on the ViewLux (Perkin Elmer) using a clear filter for a luminescent read-out.
# Potency is read from the fitted curve at half-maximal effect.
Structure (SMILES),Potency,"activity change, positive = activation"
CCN(CC)C(=O)[C@H]1C[C@H](CC(=O)NCC23CC4CC(CC(C4)C2)C3)C(=O)N2CCc3c([nH]c4cc(CCC(=O)N(C)C)ccc34)[C@]12C,–,-3.09% (inactive)
CCOC(=O)C1=C(C)N(C[C@@H]2CC[C@@H](Cc3ccc(-c4ccccc4)cc3)O2)C(=O)NC1c1ccc([N+](=O)[O-])cc1 (stereo not given in full),–,-4.21% (inactive)
Cc1ccc(S(=O)(=O)N2CCN(C(=O)CN3C(=O)NC(C)(c4ccc(Cl)cc4)C3=O)CC2)c(C)c1 (stereo not given),–,11.7% (inactive)
O=C(CCc1nc2ccccc2c(=O)[nH]1)OCC(=O)c1cccc(Cl)c1,–,-1.1% (inactive)
CN(C(=O)c1cccc(NC(=O)C2CCN(C(=O)OC(C)(C)C)CC2)c1)C1CCC1,–,-1.82% (inactive)
COc1ccc(CNC(=O)C[C@H]2C[C@H](C(=O)N3CCOCC3)[C@@]3(CCC4CCCC4)c4[nH]c5ccc(Cl)cc5c4CCN3C2=O)cc1OC,–,5.3% (inactive)
COc1cc(C)ccc1OCC(=O)OCC(=O)c1ccc[nH]1,–,-12.1% (inactive)
CCN(C[C@H]1N[C@@](CC)(C(=O)OC)[C@H]2C(=O)N(Cc3ccccc3)C(=O)[C@@H]12)S(=O)(=O)c1ccccc1,–,-3.58% (inactive)
CCCc1cc(=O)[nH]c(SCC(=O)Nc2ccc(C(=O)Nc3ccccc3OC)cc2)n1,–,-10.1% (inactive)
COc1ccc(CCOC2OC(CO)C(OC(=O)/C=C/c3ccc(O)c(OC)c3)C(O[C@H]3O[C@@H](C)[C@H](O)[C@@H](O)[C@H]3O)C2O)cc1O (stereo not given in full),–,-0.634% (inactive)
O=C(CSc1ncn[nH]1)Nc1nc(-c2cccc([N+](=O)[O-])c2)cs1,–,12.9% (inactive)
CCCCNc1c(-c2ccc(OC)c(Sc3ccc(OC)cc3)c2)nc2ccc(Cl)cn12,–,5.53% (inactive)
Cc1ccc(C(=O)NCC(=O)NC2CC2)cc1,–,4.8% (inactive)
CN=C(Nc1cccc(S(=O)(=O)N2CCOCC2)c1)c1ccccc1,–,-9.42% (inactive)
Cc1c(Cl)cnc(NC(=O)COC(=O)C2CCCC2)c1Cl,–,-1.21% (inactive)
COc1ccccc1-c1nnc2n1N=C(c1ccc(OC(F)F)c(OCC3CC3)c1)CS2,–,4.56% (inactive)
Cc1c(NC(=O)C(C)OC(=O)c2ccccc2O)c(=O)n(-c2ccccc2)n1C (stereo not given),–,0.846% (inactive)
Cc1ccc(S(=O)(=O)N2CCN(C(=O)COC(=O)CNC(=O)c3ccc(C(C)(C)C)cc3)CC2)c(C)c1,–,9.42% (inactive)
Cc1ccc(S(=O)(=O)Nc2ccc3c(c2)C(=O)N([C@H](C)CO)C[C@@H](C)[C@@H](CN(C)C(=O)Nc2cccc4ccccc24)O3)cc1,–,-4.09% (inactive)
CC(C)(C)OC(=O)C[C@@H]1C/C=C\C[C@H](CC(=O)N[C@@H](CO)Cc2ccccc2)C(=O)N[C@H](Cc2ccccc2)COC1=O,–,2.06% (inactive)
O=C(NCCC(=O)N1O[C@@H]2C=C[C@H]1C2)OCC1c2ccccc2-c2ccccc21,–,-4.81% (inactive)
CN(C(=O)c1cccc(NC(=O)Cc2cccc([N+](=O)[O-])c2)c1)C1CCCCC1,–,-1.26% (inactive)
O=C(CC1SC(N2CCOCC2)=NC1=O)Nc1ccccc1F (stereo not given),–,-4.02% (inactive)
O=S(=O)(c1cccs1)N1CCN(CCOc2ccccc2)CC1,–,-4.44% (inactive)
COc1cccc(-c2sc3ccc(OC)cc3c2-c2ccc(OCCN3CCCCC3)cc2)c1,–,0.454% (inactive)
COc1ccc2[nH]c3c(c2c1)CCN1C(=O)C(CC(=O)NCCc2ccccn2)C[C@H](C(=O)N2CCOCC2)[C@@]31C (stereo not given in full),–,6.48% (inactive)
CCC(CO)Oc1cc(NCc2ccccc2)c2ncn(C3CCCC3)c2c1 (stereo not given),–,-0.676% (inactive)

Structure (SMILES),Potency,"activity change, positive = activation"
C[C@H](CO)N1C[C@H](C)[C@H](CN(C)C(=O)Nc2ccc(C(F)(F)F)cc2)Oc2c(NC(=O)c3ccncc3)cccc2C1=O,–,-2.92% (inactive)
O=C(CSc1nc2ccccc2c(=O)n1-c1ccccc1F)N1CCOCC1,–,-7.54% (inactive)
CN(Cc1ccc(CNC[C@H]2O[C@@H](n3cnc4c(N)ncnc43)[C@H](O)[C@@H]2O)o1)S(C)(=O)=O,–,15.9% (inactive)
COc1ccc2[nH]c3c(c2c1)CCN1C(=O)C(CC(=O)NCCCN(C)C)C[C@H](C(=O)N2CCOCC2)[C@@]31CCC1CCCC1 (stereo not given in full),–,-5.21% (inactive)
O=C(CSc1ncn[nH]1)Nc1ccc(Br)cc1Br,–,2.67% (inactive)
COc1ccc2nc3n(c(=O)c2c1)-c1ccc(Cl)cc1C(=O)NC3Cc1ccccc1 (stereo not given),–,-4.22% (inactive)
N#CCCN(C(=O)COC(=O)c1ccc2c(c1)OCCO2)c1ccccc1,–,-10.6% (inactive)
COc1cc(C(=O)NC2CCN(C)CC2)ccc1Nc1ncc2c(n1)N(C1CCC(O)CC1)CCC(=O)N2C (stereo not given),–,-2.64% (inactive)
O=C(NC(=S)Nc1ccc(Br)cc1F)C1CCCCC1,–,14.8% (inactive)
CC(C)N(C(=O)[C@H]1C[C@H](CC(=O)NC(C)(C)C)C(=O)N2CCc3c([nH]c4ccc(Cl)cc34)[C@]12C)C(C)C,–,-11.8% (inactive)
Oc1ccc(Br)cc1/C=N/Nc1ccccn1,28.2 µM (active),–
O=C(COC(=O)CSc1ccccc1)Nc1ccc(F)cc1F,–,-3.41% (inactive)
CC1CCCN(c2ccc(C(=O)NCCc3ccccc3)cn2)C1 (stereo not given),35.5 µM (active),–
COC(=O)c1ccc(/C=C/c2c(-c3ccc(OC)cc3)sc3ccccc23)cc1,–,1.3% (inactive)
Nc1ncnc2c1ncn2[C@@H]1O[C@H](CNCc2cccn2-c2nccs2)[C@@H](O)[C@H]1O,–,3.16% (inactive)
CC[C@]1(C(=O)OC)[C@H]2C(=O)N(Cc3ccccc3)C(=O)[C@H]2[C@H]2CN=C(SCc3ccc(Cl)cc3)N21,–,-2.77% (inactive)
COc1ccc(CCNC(=O)COC(=O)c2ncc(Cl)c(Cl)c2Cl)cc1OC,–,-3.05% (inactive)
C[C@H](CO)N1C[C@H](C)[C@@H](CN(C)Cc2ccc(-c3ccccc3)cc2)Oc2ccc(NC(=O)Cn3cnnn3)cc2C1=O,–,0.106% (inactive)
CC(C)NC(=O)Nc1cccc2c1O[C@@H](CN(C)S(=O)(=O)c1ccc(F)cc1)[C@@H](C)CN([C@H](C)CO)C2=O,–,-2.1% (inactive)
CC[C@@H](C)[C@@H]1CN([C@@H](C)CN2CCC[C@H]2CN2C(N)=NC[C@H]2C(C)C)C(=N)N1CCc1ccc(Cl)c(Cl)c1,–,1.67% (inactive)
COc1cc(C2CC(=O)Oc3cc(OC)c(OC)c(OC)c32)cc(OC)c1OC (stereo not given),–,-8.59% (inactive)
CCCN=C1N(C)C[C@@H]2[C@@H]3C(=O)N(Cc4ccccc4)C(=O)[C@@H]3[C@](C)(C(=O)OC)N12,–,11.5% (inactive)
O=C(COC(=O)c1cccc(Cl)c1)NC(=O)NCc1ccccc1,–,6.37% (inactive)
Cc1ccc(C(=O)COC(=O)c2cccc(N3C(=O)c4c(C)nc5ccccc5c4C3=O)c2)cc1C,35.5 µM (active),–
C=CCC[C@@H](Cc1ccc(F)cc1)C(=O)O[C@H](CNC(=O)[C@H](CC=C)CC(=O)N(CCO)Cc1ccccc1)c1ccccc1,–,2.56% (inactive)
O=C(COC(=O)c1cc[n+]([O-])cc1)Nc1ccc(Cl)c(C(F)(F)F)c1,–,-6.74% (inactive)
CC(C)n1cnc2c(NCc3ccccc3)cc(OCC3CCN(C)CC3)cc21,–,-11.8% (inactive)

Structure (SMILES),Potency,"activity change, positive = activation"
Cc1noc(C)c1NC(=O)Nc1ccc2c(c1)C(=O)N([C@H](C)CO)C[C@H](C)[C@@H](CN(C)C(=O)Nc1ccc(C(F)(F)F)cc1)O2,–,5.39% (inactive)
Cn1c(N)c(C(=O)COC(=O)c2cccc(S(=O)(=O)N3CCOCC3)c2)c(=O)n(C)c1=O,–,3.86% (inactive)
CCOC(=O)C1=CN(Cc2ccc(Br)cc2)S(=O)(=O)NC1C (stereo not given),–,7.34% (inactive)
COCCN(CCOC)S(=O)(=O)NC[C@H]1O[C@@H](n2cnc3c(N)ncnc32)[C@H](O)[C@@H]1O,–,-0.886% (inactive)
COC(=O)[C@]1(Cc2ccccc2)N[C@H](CN(C)S(=O)(=O)c2ccc(OC(F)(F)F)cc2)[C@@H]2C(=O)N(C)C(=O)[C@@H]21,–,21.7% (inactive)
CCN(CC)c1ccc(C(=O)N/N=C(\C)c2cccc(OC)c2)cc1,–,6.61% (inactive)
Cc1cccc(-c2noc(-c3ccc(F)cc3)n2)c1,31.6 µM (active),–
CCCc1nc2ccccc2c(C(=O)OCC(=O)c2ccc3c(c2)NC(=O)CO3)c1CC,–,3.69% (inactive)
CCN1C[C@@H]2[C@@H]3C(=O)N(Cc4ccccc4)C(=O)[C@@H]3[C@](Cc3ccccc3)(C(=O)OC)N2C1=NC1CCCCC1,–,-5.11% (inactive)
C=CC1=C(C(=O)O)N2C(=O)[C@@H](NC(=O)/C(=N\OCC(=O)O)c3csc(N)n3)[C@H]2SC1,–,-3.99% (inactive)
COc1ccc(OC)c(NC(=O)COC(=O)Cc2ccsc2)c1,–,4.86% (inactive)
CC(C)(C)OC(=O)C[C@@H]1C/C=C\C[C@@H](CC(=O)N[C@@H](CO)Cc2ccccc2)C(=O)N2CCC[C@H]2COC1=O,–,-0.764% (inactive)
Brc1ccc(-c2noc(-c3ccccc3)n2)o1,–,24.1% (inactive)
C/C(=N\Nc1ncc(Cl)cc1Cl)c1cccs1,–,-0.226% (inactive)
CCOC(=O)[C@H]1[C@H]2COc3ccccc3[C@@H]2N2C(=O)CN(Cc3ccccc3)C(=O)[C@@]12C,–,-0.503% (inactive)
Cc1ccsc1C(=O)NNC(=O)COc1ccc(Br)cc1,–,19.4% (inactive)
Cc1cccc(-c2noc(CCC(=O)NC3CCCC3)n2)c1,–,3.23% (inactive)
CC(C)(C)OC(=O)C[C@H]1C/C=C\C[C@@H](CC(=O)N[C@H](CO)Cc2ccccc2)C(=O)NC[C@@H](c2ccccc2)OC1=O,–,2.82% (inactive)
O=C1N[C@@H](c2ccccc2)COC(=O)[C@H](Cc2ccc(F)cc2)C/C=C\C[C@@H]1CC(=O)N(CCO)Cc1ccccc1,–,-3.96% (inactive)
CC[C@@]1(C(=O)OC)N[C@H](CN(C)C(C)=O)[C@@H]2C(=O)N(C)C(=O)[C@@H]21,–,4.26% (inactive)
CSCCC1NC(=O)N(CC(=O)Nc2cccc(S(=O)(=O)N3CCCCCC3)c2)C1=O (stereo not given),–,-6.05% (inactive)
CC[C@]1(C(=O)OC)[C@H]2C(=O)N(Cc3ccccc3)C(=O)[C@H]2[C@H]2CN=C(SCc3ccccc3)N21,–,33.6% (inactive)
C=CC[C@@H](CC(=O)NCCO)C(=O)N[C@H](C)COC(=O)[C@@H](CC=C)CC(=O)OC(C)(C)C,–,2.81% (inactive)
CCNC(=O)CSc1nc(-c2ccccc2)cs1,–,17.9% (inactive)
Nc1ncnc2c1ncn2[C@@H]1O[C@H](CNS(=O)(=O)c2ccc(-c3ccno3)s2)[C@@H](O)[C@H]1O,–,-6.9% (inactive)
CNC[C@@H]1Oc2c(NS(C)(=O)=O)cccc2C(=O)N([C@@H](C)CO)C[C@H]1C,–,4.35% (inactive)
